hERG WT inh – inhibitors of human wildtype KCNH2 potassium channel; AID 720551; U2OS, BacMam KCNH2, thallium flux FluxOr; hits give low values; 0.37% of 340,000 active; Q12809; activity change, % at 1.84 µM;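 active = maximum activity change below -70%; inconclusive = maximum activity change between -70% and -50%; inactive = maximum activity change above -50%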; also: % is scaled to controls: 0 for no effect and ±100 for the full control effect
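U2OS cells were transduced with wild-type KCNH2 virus (2.03 x 10^8 / mL) for 4 h at room temperature, then cultured overnight at 37 C. Thallium flux was read with FluxOr dye. Rate constants were normalized to DMSO controls.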
TRPML1 agonist – activates the human TRPML1 channel; Q9GZU1; TRPML1-expressing cells, Ca2+ dye fluorescence, FDSS; activation, % (concentration not given with the values); 0.12% of 410,000 active; AID 624414; in the data active = activation above about 50%; inconclusive = mostly about 30% to 49%; also: 0% is about no effect
Target sequence (Q9GZU1 whole entry, looked up): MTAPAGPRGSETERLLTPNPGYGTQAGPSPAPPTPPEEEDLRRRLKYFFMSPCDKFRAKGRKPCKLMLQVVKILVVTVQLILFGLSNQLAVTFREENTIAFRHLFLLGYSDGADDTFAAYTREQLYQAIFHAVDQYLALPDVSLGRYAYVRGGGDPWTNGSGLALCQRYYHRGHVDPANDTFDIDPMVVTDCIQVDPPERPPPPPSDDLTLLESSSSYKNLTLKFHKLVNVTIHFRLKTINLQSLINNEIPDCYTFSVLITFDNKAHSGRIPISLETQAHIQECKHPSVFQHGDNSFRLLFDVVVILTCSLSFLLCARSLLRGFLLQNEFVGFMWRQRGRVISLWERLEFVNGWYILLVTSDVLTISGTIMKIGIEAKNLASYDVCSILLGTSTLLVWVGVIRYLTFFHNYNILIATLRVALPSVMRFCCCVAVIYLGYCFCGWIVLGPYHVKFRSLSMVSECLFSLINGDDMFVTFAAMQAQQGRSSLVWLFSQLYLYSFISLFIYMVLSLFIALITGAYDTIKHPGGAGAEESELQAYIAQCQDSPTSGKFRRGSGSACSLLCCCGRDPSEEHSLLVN
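Calcium fluorescence on an FDSS kinetic reader gave the read-out. Tet-induced TRPML1-DL cells were plated overnight, dye-loaded (Ca8 with quencher, 45-90 min, room temperature, dark), then read 110 s after compound addition, and again 110 s after 4uM final 54-4 (EC80).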
TRPML1 blocker – human mucolipin-1 channel inhibition. Q9GZU1. activity change, negative = inhibition, % (concentration not given with the values). 0.02% of 390,000 active. TRPML1-inducible cells, Ca2+ dye fluorescence, FDSS; hits give low values; inhibition of EC80 agonist-evoked calcium signal. AID 624415; in the data active = activity change below about -50%; inconclusive = between about -30% and that limit;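 also: stimulus is agonist 54-4 at its EC80 concentration; % is scaled to controls: 0 for no effect and ±100 for the full control effect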
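Calcium fluorescence in TRPML1-DL cells induced overnight with Tet: a 110 s read after compound pin addition, then a 110 s antagonist read after challenge with 54-4 at 4 uM final (EC80).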
KCNH2 3.1 inh – KCNH2 3.1 (human) potassium channel inhibition; U2OS KCNH2 3.1, thallium flux FluxOr; hits give low values; activity change, % (tested at about 1.8 µM); 0.95% of 340,000 active;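 active = maximum activity change below -70%; inconclusive = maximum activity change from -70% to -50%; inactive = maximum activity change above -50%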;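 also: thallium influx rate constant from kinetic fluorescence after stimulation buffer; % is scaled to controls: 0 for no effect and ±100 for the full control effect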
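U2OS cells transduced with KCNH2 3.1 mutant virus (1.77 x 10^8 /mL, 4 h), plated overnight at 37 C, loaded 45 min with FluxOr dye plus Red40 quencher. Thallium flux rate constant from kinetic reads after stimulation buffer, normalised to controls.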
TRPV1 potentiator – potentiators of human vanilloid receptor 1 (TRPV1); 0.02% of 320,000 active; TRPV1-expressing cells, Fluo-8 calcium influx, capsaicin EC20 potentiation; potentiation, % at 8.33 µM; AID 540277; in the data active = potentiation above about 80%; inconclusive = between about 30% and that limit; also: 0% is about no effect
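Cells expressing TRPV1 were dye-loaded with Fluo-8 and read kinetically: 10 s baseline, 3 min after compound (agonist portion), then 2 min after EC20 capsaicin (allosteric enhancer portion). Calcium-bound dye fluorescence at 480/520 nm.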
TRPV1 agonist – human TRPV1 agonism; Q8NER1; activation, % at 8.33 µM; TRPV1-expressing cells, Fluo-8 calcium influx, agonist mode; 0.19% of 320,000 active; in the data active = activation above about 80%; inconclusive = between about 30% and that limit; also: 0% is about no effect
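TRPV1-expressing cells were cultured overnight at 35.5C and loaded with Fluo-8 calcium dye for 40 to 90 min at room temperature. After a 10 s baseline, compound was added and calcium influx was read kinetically for 3 min (ex 480/em 520 nm).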
* = called active by the depositor; ? = inconclusive; · = no result given. Sampled rows, rich in hits. Any-hit rate of the full collection: about 1.3%.

SMILES	hERG WT inh	TRPML1 agonist	TRPML1 blocker	KCNH2 3.1 inh	TRPV1 potentiator	TRPV1 agonist
CCOc1ccc(CNC(=O)C2CCCN(c3nc4c(C)cc(C)cc4s3)C2)cc1 (configuration not stated)	·	-1	14	·	·	·
CCc1ccc(NC(=O)c2ccc(S(=O)(=O)NCc3cccnc3)cc2)cc1	-3	1	-4	-49	-31	87*
Clc1ccc(OCCCNCc2ccccc2)c(Br)c1	4	-1	-2	-21	16	0
CCn1c2ccccc2c2cc(NC(=O)COC(=O)c3cccc(S(=O)(=O)NC)c3)ccc21	-1	1	-8	2	19	-3
Cc1ccc(Cn2c(SCCN3CCCCC3)nc3c2c(=O)[nH]c(=O)n3C)cc1	-42	0	-6	-95*	6	-3
CCN(CC)c1ccc(-c2c(C#N)c(N)nc(OC)c2C#N)cc1	-9	5	22	-70*	-12	19
CCCCSc1nc2c([nH]1)c(=S)n(C)c(=O)n2C	-36	1	-7	8	·	·
Cc1ccc(-n2ncc3c(NCc4cccnc4)ncnc32)cc1C	5	0	-3	-7	-9	12
COc1cc(-c2cn[nH]c2N)cc(OC)c1OC	-7	0	-1	-79*	0	-4
COc1cc(OC)c(/C=C/c2cc3ccccc3c[n+]2C)c(OC)c1	·	0	·	·	·	·
O=C(C1COc2ccccc2O1)N1CCN(c2ccc(F)cc2)CC1 (configuration not stated)	5	1	10	40	10	26
Oc1cccc(C(=S)N2CCCCC2)c1	-4	0	14	-146*	-6	1
O=C(CNC(=O)Cc1ccccc1)NCc1cccs1	2	0	26	7	-1	-2
COc1cc(C(=O)N2CCN(C3CCCCC3)CC2)cc(OC)c1OC	6	·	·	4	0	-1
CC(c1nccs1)N(C)C(=O)CCc1nnc(-c2ccc(-c3ccccc3)cc2)o1 (configuration not stated)	-138*	-1	4	-161*	3	3
COc1ccc(-c2nc(CCNC(=O)c3c(F)cccc3Cl)cs2)cc1	·	1	0	·	·	·
Nc1nc(Cl)nc2c1ncn2[C@@H]1O[C@H](CO)[C@@H](O)[C@H]1O	2	2	15	-15	6	-2
Nc1ccc(/C=C/c2ccnc3ccccc23)c(N)c1	·	6	·	·	·	·
O=c1[nH]c2ccccc2nc1/C=C(\O)c1cccs1	-10	79*	-17	-9	-17	?
O=C(CSc1nc2c([nH]c3ccccc32)c(=O)n1-c1cccc(Cl)c1)c1ccccc1	·	0	1	·	·	·
Cc1ccc(C(=O)N/C(=C\c2cccs2)C(=O)NCCCn2ccnc2)cc1C	-75*	0	-21	?	-9	-3
CNC(=S)N(CCc1c(C)[nH]c2ccccc12)Cc1cccnc1	-133*	0	-21	-191*	-2	8
NC(=O)c1cc(S(=O)(=O)NCc2cccs2)cs1	-13	0	5	-70*	-4	4
CCOc1ccc(CCNC(=O)Cn2ncc3c(=O)oc4ccc(C)cc4c32)cc1	·	-1	15	·	·	·
c1ccc2c(c1)oc1c(Nc3ccc4c(c3)OCCO4)ncnc12	9	3	14	-13	2	83*
SMILES	hERG WT inh	TRPML1 agonist	TRPML1 blocker	KCNH2 3.1 inh	TRPV1 potentiator	TRPV1 agonist
Cc1ccc(NC(=O)C2CCCN(c3ncnc4onc(C)c34)C2)cc1Cl (configuration not stated)	·	0	-9	·	·	·
C=CCc1ccc(OCC(O)CN2CCN(Cc3ccc(Cl)cc3)CC2)c(OC)c1 (configuration not stated)	-50	2	-2	-83*	-1	-2
CC(C)NC(=O)NC(=O)CN1C(=O)NC2(CCc3ccccc3C2)C1=O (configuration not stated)	4	1	-2	20	23	-1
O=C(NCCc1ccccc1)[C@@H]1CC=C[C@@H]2CCN(C3CC3)C(=O)[C@@H]21	·	-1	·	·	·	·
CC(C)(C)n1ncc2c(=O)n(Cc3cccc(OC(F)F)c3)cnc21	·	2	31	·	·	·
COc1cc(C(=O)NNC(=O)c2ccccc2OCc2c(C)noc2C)cc(OC)c1OC	12	1	42	-87*	0	-3
O=C(Nc1ccc(F)cc1F)c1ccc2c(O)c(S(=O)(=O)c3ccc(Cl)cc3)c(=O)[nH]c2c1	·	0	-3	·	·	·
Cc1cccc(CNC(=O)C2CCN(c3nn4cc(-c5ccc(F)cc5)nc4s3)CC2)c1	·	1	-15	·	·	·
CC(C)(C)c1ccc(OCc2ccc(C(=O)NN)o2)cc1	-13	2	20	7	1	123*
Cc1ccc(Oc2nc3ccccn3c(=O)c2/C=C(\C#N)c2nc3ccccc3s2)c(C)c1	·	0	-5	·	·	·
CCC(C)c1ccc(NC(=O)N2CCOCC2)cc1 (configuration not stated)	10	0	-17	6	-24	93*
CCOC(=O)C1CCCN(Cc2c(C(=O)N3CCCCC3)nc3c(C)cccn23)C1 (configuration not stated)	6	0	-2	3	-4	2
COc1ccc2c(c1C)CCC(C)(C#N)C2=O (configuration not stated)	3	78*	-24	1	·	·
Cc1nn(CC(=O)NC2CC2)c(=O)c2cc3cc(F)ccc3n12	·	0	-13	·	·	·
CCOc1ccc(CN2CCN(C/C=C/c3ccc(OC)cc3)CC2CCO)cc1 (configuration not stated)	-15	1	26	-88*	-4	3
COc1ccc(C(=O)N2CCN(CCc3ccccn3)CC2)cc1	-1	2	-23	-99*	-14	2
CC(Sc1nnc(-c2ccccc2F)n1C)C(=O)Nc1ccc(N2CCOCC2)cc1 (configuration not stated)	11	0	32	-5	·	·
Nc1[nH]c(=S)[nH]c(=O)c1-c1ccccc1	-183*	0	-5	7	-14	-4
Cc1cccc(-n2nc(C)c(C(=O)N3CCN(c4ccccc4)CC3)c2-n2cccc2)c1	·	71*	-19	·	·	·
COc1ccc(S(=O)(=O)N2CC3CCCN3c3ccc(C(F)(F)F)cc32)cc1 (configuration not stated)	-11	80*	-7	-19	?	-1
CSCc1ccc(C(=O)N2CCCC(Nc3ccc(F)cc3)C2)o1 (configuration not stated)	13	-1	9	-27	1	84*
CCOc1cc(C(=O)NCCc2ccc(S(N)(=O)=O)cc2)cc(OCC)c1OCC	-1	0	-3	-90*	-19	25

Source: PubChem BioAssay
